Structures are written as SMILES. Unmarked numbers belong to inactive results. Calls of active or inactive are those of the source.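 The calls were made as follows: active = average half-effect concentration of 10 µM or less in every one of the four cell panels; inactive = the rest.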

The subject of this assay is HL-1. Put plainly: protection of cardiomyocytes from stress damage, SAR follow-up, cell-based, panel, H9c2 and HL-1, H2O2, 2-deoxyglucose, ATP luminescence (AID 651642).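 As to activity: plate controls were H2O2 plus DMSO for no effect and cells kept without H2O2 for full effect.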 The following applies: H9c2/HL-1 cardiomyocyte H2O2 oxidative damage, mean of runs; activity: with H2O2, at 0.154 µM; outcome: with H2O2.

On to `COc1cc(-c2cc(C(=O)NCC(=O)O)c3ccccc3n2)cc(OC)c1OC`, for which the activity was -0.263%. Take `COc1cc(-c2cc(C(=O)NCC(=O)Nc3cccc(C(C)=O)c3)c3cc(F)ccc3n2)cc(OC)c1OC`: the activity is -0.68% (active). For the compound `COc1cc(-c2cc(C(=O)Nc3cccc(C(=O)NC4CC4)c3)c3ccccc3n2)cc(OC)c1OC`, the activity was -0.15% (active). For `COc1cc(-c2cc(C(=O)Nc3cccc(C#N)c3)c3ccccc3n2)cc(OC)c1OC`, the activity was 0.75%. As to `COc1cc(-c2cc(C(=O)Nc3cccc(C(C)=O)c3)c3cc(Br)ccc3n2)cc(OC)c1OC`, the activity was 1.55%.

Take `CCOC(=O)c1cccc(NC(=O)c2cc(-c3cc(OC)c(OC)c(OC)c3)nc3ccc(C)cc23)c1`: the activity was 4.25%. The same measure, in the same setting: the figure for `COc1ccc2c(c1OC)C(=O)N1c3ccccc3C(=O)N(Cc3ccncc3)C21` (configuration not stated) is 0.0397%; for `COc1cc(-c2cc(C(=O)Nc3cccc(C(=O)NCc4ccccc4)c3)c3ccccc3n2)cc(OC)c1OC` it is 1.48% (active); for `COC(=O)CNC(=O)c1cccc(NC(=O)c2cc(-c3cc(OC)c(OC)c(OC)c3)nc3ccccc23)c1` it is -1.7% (active). `COc1cccc(CNC(=O)CNC(=O)c2cc(-c3cc(OC)c(OC)c(OC)c3)nc3ccccc23)c1`: the activity was -2.04%.

As to `COc1cc(-c2cc(C(=O)Nc3cccc(C(=O)O)c3)c3ccccc3n2)cc(OC)c1OC`, the activity was 1.9%. Regarding `CCOC(=O)c1cccc(NC(=O)CNC(=O)c2cc(-c3cc(OC)c(OC)c(OC)c3)nc3ccc(C)cc23)c1`, the activity is -1.48% (active).

For `COc1cc(-c2cc(C(=O)Nc3cccc(C(C)=O)c3)c3ccccc3n2)cc(OC)c1OC`, the activity was -1.02% (active). Regarding `COc1cc(-c2cc(C(=O)NCC(=O)Nc3cccc(C(C)=O)c3)c3cc(Br)ccc3n2)cc(OC)c1OC`, the activity is -0.566% (active).

As for `COc1cc(-c2cc(C(=O)Nc3cccc(-c4nn[nH]n4)c3)c3ccccc3n2)cc(OC)c1OC`, the activity is -2.86%. As for `COc1ccc2c(c1OC)C(=O)N1c3ccccc3C(=O)N(Cc3ccc(C)cc3)C21` (configuration not stated), the activity was 9.89%. With `COc1ccc2c(c1OC)C(=O)N1c3ccccc3C(=O)N(Cc3ccccn3)C21` (configuration not stated), the activity was 1.21%.

On to `CCOC(=O)c1cccc(NC(=O)c2cc(-c3cc(OC)c(OC)c(OC)c3)nc3ccc(Cl)cc23)c1`, for which the activity is -1.55%. Consider `COc1ccccc1CN1C(=O)c2ccccc2N2C(=O)c3c(ccc(OC)c3OC)C12` (configuration not stated), for which the activity was 1.25%. Take `COc1ccc2nc(-c3cc(OC)c(OC)c(OC)c3)cc(C(=O)Nc3cccc(C(C)=O)c3)c2c1`: the outcome was “inactive”. As for `COc1ccc2c(c1OC)C(=O)N1c3ccccc3C(=O)N(Cc3cccc(C)c3)C21` (configuration not stated), the activity was -2.16%.

As to `CCOC(=O)c1cccc(NC(=O)CNC(=O)c2cc(-c3cc(OC)c(OC)c(OC)c3)nc3ccc(OC)cc23)c1`, the activity was -3.33% (active). On to `COc1ccc2c(c1OC)C(=O)N1c3ccccc3C(=O)N(Cc3ccccc3F)C21` (configuration not stated), for which the activity was 4.24%. Turning to `COC(=O)CNC(=O)c1cc(-c2cc(OC)c(OC)c(OC)c2)nc2ccccc12`, the activity was -2.8%. As to `COc1ccc2c(c1OC)C(=O)N1c3ccccc3C(=O)N(Cc3ccccc3Cl)C21` (configuration not stated), the activity was 2.73%. Take `COc1ccc2c(c1OC)C(=O)N1c3ccccc3C(=O)N(Cc3ccccc3)C21` (configuration not stated): the activity was -5.45%. As for `COc1cc(-c2cc(C(=O)NCC(=O)Nc3cccc(C(C)=O)c3)c3cc(C)ccc3n2)cc(OC)c1OC`, the activity was 0.0397%. Still for that read-out and setting: next, `COc1ccc(NC(=O)CNC(=O)c2cc(-c3cc(OC)c(OC)c(OC)c3)nc3ccccc23)cc1`: 3.9% (active); `COc1cc(-c2cc(C(=O)Nc3cccc(C(C)=O)c3)c3cccc(Cl)c3n2)cc(OC)c1OC`: -3.22%. Regarding `CCNC(=O)c1cccc(NC(=O)c2cc(-c3cc(OC)c(OC)c(OC)c3)nc3ccccc23)c1`, the activity was -0.0361% (active). On to `COc1ccc2c(c1OC)C(=O)N1c3ccccc3C(=O)N(Cc3ccccc3C)C21` (configuration not stated), for which the activity is -0.339%. On to `COc1ccc2nc(-c3cc(OC)c(OC)c(OC)c3)cc(C(=O)NCC(=O)Nc3cccc(C(C)=O)c3)c2c1`, for which the activity was -0.983% (active).

Values taken from PubChem BioAssay AID651642 (Sanford-Burnham Center for Chemical Genomics, 2012).
